These compounds were tested against T1, Aurora kinase A (Homo sapiens) (UniProt O14965). Settings: at 0.1 µM.
T1 sequence (whole entry): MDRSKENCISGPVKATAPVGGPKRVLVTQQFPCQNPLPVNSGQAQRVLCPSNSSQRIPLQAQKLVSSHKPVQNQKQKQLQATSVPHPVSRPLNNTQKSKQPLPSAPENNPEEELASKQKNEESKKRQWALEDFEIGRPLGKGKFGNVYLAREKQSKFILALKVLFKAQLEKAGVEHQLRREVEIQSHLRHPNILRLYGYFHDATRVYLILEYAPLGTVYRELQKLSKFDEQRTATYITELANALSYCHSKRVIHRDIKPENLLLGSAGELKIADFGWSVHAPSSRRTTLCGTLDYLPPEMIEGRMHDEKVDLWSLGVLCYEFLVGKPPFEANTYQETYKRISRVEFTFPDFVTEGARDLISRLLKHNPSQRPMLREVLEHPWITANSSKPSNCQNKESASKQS
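Note: each reported value is a mean percent inhibition of Aurora-A.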

Row | SMILES | inhibition [%]
1 | Fc1ccc(-c2nc3n(c2-c2ccncc2)CCS3)cc1 | -1.28
2 | Fc1ccc(-c2ncn(C3CCNCC3)c2-c2ccnc(Oc3ccc4c(c3)OCO4)n2)cc1 | 4.04
3 | Fc1ccc(-c2c(-c3ccncc3)nc3n2CCS3)cc1 | -2.71
4 | O=C(Nc1n[nH]c2nc(-c3ccc(O)cc3)c(Br)cc12)C1CC1 | 5.34
5 | CN(C)CCOc1ccc(-c2cc(-c3ccc4c(c3)CCC4=NO)c(-c3ccncc3)o2)cc1 | 0.13
6 | COc1ccc(C2=C(N3CCc4ccccc43)C(=O)NC2=O)cc1 | 1.27
7 | CN(c1ccc(NC(=O)Nc2c(Cl)cccc2Cl)cc1)c1ccnc(Nc2cccc(CS(C)(=O)=O)c2)n1 | 73.9
8 | Cc1ccc(C(=O)NC2CCC2)cc1-c1ccc(C(=O)NCC2CC2)cc1 | 2.11
9 | COc1cccc(-n2cnc3c(N/N=C/c4ccncc4)ncnc32)c1 | -0.8
10 | Cc1ccc(C(=O)NC(C)C)cc1-c1ccc(C(=O)NCC2CC2)cc1 | -3.2
11 | NC(=O)Cc1ccccc1Oc1nccc(-c2c(-c3ccc(F)cc3)ncn2C2CCNCC2)n1 | 1.9
12 | O=C1Nc2ccccc2/C1=C/Nc1ccc(-n2cncn2)cc1 | 4.13
13 | c1ccc(Oc2ccc(Nc3ncc(-c4ccccc4)o3)cc2)cc1 | 1.36
14 | COc1cc2ncn(-c3cc(OCc4ccccc4C(F)(F)F)c(C(C)=O)s3)c2cc1OC | 2.64
15 | COc1ccc2ncn(-c3cc(O[C@H](C)c4ccccc4Cl)c(C(N)=O)s3)c2c1 | -1.27
16 | CCc1nccc2c1nc(-c1nonc1N)n2CC | 2.35
17 | CN(C)c1ccc2c(c1)/C(=C/Nc1ccc(S(N)(=O)=O)cc1)C(=O)N2 | 6.26
18 | COc1cc2ncn(-c3cc(OCc4cccs4)c(C(N)=O)s3)c2cc1OC | -6.64

From ChEMBL document CHEMBL1961873, “Compounds: GSK PKIS; Assays: Nanosyn kinase panel” (2012)
